Compound activity (PubChem BioAssay)
G9a inh: blocks human histone lysine methyltransferase G9a; 8.8% of 350,000 active; G9a H3K9 monomethylation, AlphaScreen, 2 h; AID 504332; Potency, µM (doses to about 102 µM), for inactives: at the highest dose activity, negative = inhibition, usual class: inhibitors; Q96KQ7; further: on the % scale 0 is the no-effect control and ±100 the full control effect; nearly all actives have a fitted effect of over 75% in size
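Signal arises when biotinylated H3K9 peptide, once monomethylated, bridges streptavidin donor and antibody-captured acceptor beads. Enzyme at 20 nM was preincubated 15 min with test compounds; peptide 500 nM and SAM 20 uM then reacted for 2 h.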
ALOX12 inh: blocks human arachidonate 12S-lipoxygenase. P18054. purified 12hLO, xylenol orange hydroperoxide absorbance. Potency, µM (series often up to 108 µM), inactives show at the top dose activity change, negative = inhibition, usual class: inhibitors. 1.1% of 580,000 active; further: on the % scale 0 is the no-effect control and ±100 the full control effect
Target sequence (P18054 whole entry, looked up): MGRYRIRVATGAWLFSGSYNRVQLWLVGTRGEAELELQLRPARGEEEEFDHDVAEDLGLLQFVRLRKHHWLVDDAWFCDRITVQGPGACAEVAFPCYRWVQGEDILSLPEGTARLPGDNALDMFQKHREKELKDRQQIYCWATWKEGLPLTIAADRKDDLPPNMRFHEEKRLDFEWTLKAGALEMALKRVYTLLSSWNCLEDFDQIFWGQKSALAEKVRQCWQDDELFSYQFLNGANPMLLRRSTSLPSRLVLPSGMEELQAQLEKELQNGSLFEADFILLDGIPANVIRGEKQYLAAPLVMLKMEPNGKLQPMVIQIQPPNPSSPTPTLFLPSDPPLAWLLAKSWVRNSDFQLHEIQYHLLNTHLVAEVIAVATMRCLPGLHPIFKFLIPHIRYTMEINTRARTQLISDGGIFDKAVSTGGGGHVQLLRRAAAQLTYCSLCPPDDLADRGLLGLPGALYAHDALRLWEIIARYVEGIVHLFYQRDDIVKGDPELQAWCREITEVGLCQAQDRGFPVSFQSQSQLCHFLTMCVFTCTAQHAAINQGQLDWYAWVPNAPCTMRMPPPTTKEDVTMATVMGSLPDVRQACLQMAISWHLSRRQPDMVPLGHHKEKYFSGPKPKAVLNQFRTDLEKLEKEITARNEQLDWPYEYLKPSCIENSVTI
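Hydroperoxide product was detected by ferrous iron/xylenol orange as the 573 to 405 nm absorbance ratio. Arachidonic acid at 40 uM (final) was turned over for 30 min at room temperature by 150 nM human 12hLO, pH 7.0 Hepes buffer, after 15 min compound preincubation.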
Sfp inh: inhibitors of Bacillus subtilis Sfp phosphopantetheinyl transferase. Biochemical Sfp PPTase activity, qHTS. Potency, µM, without a hit: largest response in the series, negative = inhibition, usual class: inhibitors. 3.5% of 310,000 active;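 further: the enzyme is Sfp with the accession as filed and its product quenches rhodamine fluorescence; 0% = enzyme reaction without inhibitor and -100% = no enzyme wells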
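Compounds were incubated with enzyme (final 15 nM) for 15 min at room temperature before substrate addition started the reaction. Fluorescence at 525 nm excitation, 598 nm emission was recorded immediately and after 30 minutes.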
JMJD2A Tudor inh: blocks the human JMJD2A Tudor domain; O75164; AlphaScreen JMJD2A-Tudor / H3K4me3 peptide binding; Potency, µM (doses to about 114 µM), inactives show at the highest dose activity change, negative = inhibition, hits mostly inhibitors; 4.4% of 390,000 active; AID 504339; further: on the % scale 0 is the no-effect control and ±100 the full control effect; nearly all actives have a fitted effect of over 50% in size
HP1b chromo inh: inhibitors of HP1-beta chromodomain binding to methylated histone tails | Potency, µM (highest dose often 114 µM), inactives show at the highest dose activity change, negative = inhibition, usual class: inhibitors | AID 540317 | 0.56% of 390,000 active | P83916 | AlphaScreen HP1-beta / biotin-H3K9me3 peptide binding; further: nearly all actives have a fitted effect of over 70% in size
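AlphaScreen: HP1-beta (50 nM) preformed 30 min with biotin-H3(1-18)K9me3 peptide (50 nM) in PBS pH 7.4, 0.01% Tween-20. Compound added for 30 min at RT, then streptavidin donor/nickel chelate acceptor beads (10 ug/mL) for 30 min.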
BAZ2B block: inhibitors of human BAZ2B bromodomain | Q9UIF8 | AlphaScreen BAZ2B-H3K14Ac peptide displacement | Potency, µM (titrated, usually from 114 µM), for inactives: at the highest dose activity change, negative = inhibition, actives largely listed as inhibitors | 4.4% of 360,000 active; further: on the % scale 0 is the no-effect control and ±100 the full control effect; nearly all actives have a fitted effect of over 60% in size
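Multi-concentration screen (max 110 uM) measuring displacement of acetylated histone H3 peptide from BAZ2B by AlphaScreen, using 50 nM protein, 50 nM peptide and 10 ug/mL streptavidin donor plus Ni-chelate acceptor beads.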
An asterisk follows results filed as active; ? = inconclusive; nt = no result given; ! = not active in a repeat; [ ] = remark or other dose. Sampled rows, rich in hits. Any-hit rate of the full collection: about 8.7%. The call rests on the fitted dose curve; in most records, active means well fitted curve in the direction sought with a large enough effect; inconclusive means small, poorly fitted or top-dose-only effect, or another doubt; inactive means no such curve, though single readings can be large; an effect the other way counts as inactive or inconclusive. Potency means the concentration at half of the fitted maximal effect.

SMILES	G9a inh	ALOX12 inh	Sfp inh	JMJD2A Tudor inh	HP1b chromo inh	BAZ2B block
S=C(N/N=C/c1ccccc1)N1CCOCC1	?	-12%	-9%	89µM*	20%	?
COc1ccc(-c2cc(=O)oc3c(C)c(O)c(CN(C)C)cc23)cc1	-10%[12.7 µM]	0%	-7%	22µM*	2%	-9%
COc1cccc(N2C(=O)[C@H]3C(C(=O)c4cnccn4)=NN[C@H]3C2=O)c1	?	14%	79µM*	50µM*	46%	50µM*
c1csc(-c2ncc3ccccn23)c1	-23%[59 µM]	-38%	-1%	-28%	-2%	2%
Cc1cc(O)c(N)c(C)c1Cl	?	16µM*	56µM*	-6%[11.4 µM]	?	?
O=C(C1=C(O)C(=O)N(c2nccs2)C1c1ccccc1)c1cc2ccccc2o1 (stereo unspecified)	3.5µM*	?	5µM*	-32%	-14%	40µM*
O=C(c1ccccc1)c1cc2c(cc1[N+](=O)[O-])OCCO2	?	8%	-5%	-8%	15%	?
Cc1cc(C)nc(NN2C(=O)/C(=C/c3ccc(O)cc3)SC2=S)n1	28µM*	?	-27%	?	-2%	?
Cc1cc(C)cc(C(=O)NC(=S)Nc2ccc(Cc3ccncc3)cc2)c1	22µM*	45µM*	-9%	?	?	?
CC1CCCCN1Cc1c(O)ccc2c(=O)c(-c3ccc(Cl)cc3)coc12 (stereo unspecified)	9%	0%	12%	79µM*!	29%	-3%
Cc1ccccc1CNC(=O)Cn1cnc2c1c(=O)n(C)c(=O)n2C	nt	23%	nt	nt	nt	nt
CSc1ccccc1NC(=O)C(C)N(C)CC(=O)Nc1ccc(F)cc1 (stereo unspecified)	nt	29%	nt	nt	nt	nt
COCCN1C(=O)CS(=O)C12CCN(S(=O)(=O)c1cn(C)cn1)CC2 (stereo unspecified)	nt	45%	nt	nt	nt	nt
CC/C(O)=C1\C(=O)CCCC1=NCCc1c(C)[nH]c2ccc(C)cc12	-43%	0%	7%	-7%[11.4 µM]	-24%	?
COc1cccc(NC(=O)c2nc(SC)ncc2Cl)c1	-15%	-6%	14%	-5%	37%	-1%
Cc1ccc(C2CC(c3ccc4c(c3)OCO4)=NN2C(=O)CCC(=O)O)cc1 (stereo unspecified)	nt	7%	nt	nt	nt	nt
CS(=O)(=O)Nc1nnc(C2CCCC2)s1	50µM*	?	-10%	-36%	-5%	-24%
COc1ccc(C(C(=O)Nc2ccc3c(c2)OCCO3)N(C)C(=O)Cc2cccs2)cc1 (stereo unspecified)	nt	-31%	nt	nt	nt	nt
COc1ccc(CCNCC(=O)Nc2ccc(C)c(S(=O)(=O)N(C)C)c2)cc1	14µM*	-18%	-13%	0.79µM*	?	50µM*
COCCN(C)C[C@H]1C[C@H](CO)CN(C(=O)CN2CCc3ccccc3C2)C1	nt	44%	nt	nt	nt	nt
Cn1cc(/C=C2\SC(=S)N(NC(=O)c3ccccc3)C2=O)c2ccccc21	1%[59 µM]	10%	8%	2%	5%	?
CCc1ccc(S(=O)(=O)N(C)C(C)c2nc3ccccc3s2)cc1 (stereo unspecified)	nt	28%	nt	nt	nt	nt
COC(=O)c1n[nH]c2ccccc12	-5%[59 µM]	94%	14%	-10%	10%	4%
CC1(COc2ccccc2)COc2ccc(C(=O)NCCc3ccccn3)cc2N1 (stereo unspecified)	nt	18µM*	nt	nt	nt	nt
S=c1[nH]nc(-c2cc(-c3ccccc3)n[nH]2)n1/N=C/c1cccc(Cl)c1	10µM*	?	?	40µM*	?	50µM*
COc1ccc(-c2ccc(=O)n(Cc3cccc([N+](=O)[O-])c3)n2)cc1	-15%[59 µM]	-15%	-2%	?	0%[57 µM]	?
O=C(NCc1ccccc1)N1CCN2C(=O)N(C3CCCCC3)C[C@H]2C1	nt	30%[176 µM]	nt	nt	nt	nt
CC(=O)NC(=S)Nc1ccc(NC(=S)NC(=O)c2cccs2)cc1	nt	?	7%	-29%	35%	-6%
CC(NC(=O)CSc1nc2c(cc1C#N)CCCC2)c1ccccc1 (stereo unspecified)	nt	9%	nt	nt	nt	nt
